This is part of a sample that, as a whole, favours compounds with a hit. Of some 83,000 tested, about 20% had one in any assay.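 Step 1: grow cells in 96-well plates. Step 2: add test compound at a single concentration. Step 3: incubate 48 h. Step 4: record percent growth.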 A number with no mark means an inactive call. Activity calls are given as the source filed them. The calls were made as follows: active = growth percent below 10; inactive = the rest.
These molecules were tested on UO-31 renal (assay: NCI-60 one-dose screen, 48 h (100 = growth as untreated, 0 = no growth, -100 = all killed)). Settings: 10 µM unless noted.
In the case of `COc1ccc(C=Nc2c(C(=O)Nc3cccc(Cl)c3C)sc3nc(C)c(C(=O)/C=C/c4ccc(OC)cc4)cc23)cc1`, the growth is reported as 35.9%. For `CCOC(=O)CNC1=C(Cl)C(=O)N(Cc2ccc(Cl)cc2)C1=O`, the growth was 66.6%. `COc1ccc(/C=C(\C(=O)NCc2cccnc2)S(=O)(=O)c2ccccc2)cc1OC` showed a growth of 38.8%. `COc1cc2c(c(OC)c1OC)CCC(c1cccc(C(=O)Nc3ccc(Br)cc3)c1)O2` (stereo not given) gave a growth of 39.7%. For `Nc1cc(-c2ccc(Cl)cc2)nn1-c1nnc(/C=C/c2ccco2)c(=O)[nH]1`, the growth was 3.92% (active). With `N#C/C(=C\c1ccc(-c2cccc(Cl)c2)o1)C(=O)Nc1ncc(Cc2ccc(Cl)cc2)s1` the growth was 23.7%. For `CCOC(=O)c1c(C)nc2c(c1N)C(=O)C(=O)N2Cc1ccc(OC)cc1`, the growth was 59.6%. Molecule `c1csc(-c2cn3nc(-c4c[nH]c5ccccc45)sc3n2)c1` has a growth of 30.7%. `FC(F)(F)c1[nH]ncc1-c1nc2ccc3[nH]ncc3c2c2c1CCCC2` was tested, and the growth was -26.8% (active). Work on `COc1cc(-c2nccc3[nH]c(-c4cccc5[nH]ccc45)nc23)cc(OC)c1OC` yielded a growth of 34%. `COc1ccc2[nH]cc(-c3nonc3-c3c[nH]c4ccc(Br)cc34)c2c1` was tested, and the growth was 36.5%. For `CC(=O)c1c(Nc2cccc(F)c2)[nH]c2c(Cl)cc(Cl)c(Cl)c2c1=O`, the growth was 6.24% (active). `CCOC(=O)NC(=S)n1oc(=O)c2ccccc21` was tested, and the growth was 82.2%. For `O=S(Nc1ccccc1)c1ccc(Cl)cc1` (stereo not given), the growth was 85.7%. Molecule `Nc1c(Br)cc2c(c1Br)Cc1cc([N+](=O)[O-])ccc1-2` has a growth of 79.1%. In the case of `CCCN(CCSSCCNc1nc(N(C)O)nc(N(C)O)n1)c1nc(N(C)O)nc(N(C)O)n1`, the growth is reported as 52.3%. In the case of `COC(=O)c1sccc1-c1cc(O)c(C(=O)Nc2ccccc2)s1`, the growth is reported as 69.9%. `N#Cc1c(-c2ccc(Cl)cc2)nc(NN=Cc2ccc[nH]2)nc1N1CCOCC1` gave a growth of 14.8%. `Clc1ccc(-c2nc(C(Cl)Cl)nc3cc(-c4ccccc4)nn23)cc1` showed a growth of 47.3%. For `C/C(=N\Nc1ccccc1)c1ccc(NC2=CC(=O)c3ccccc3C2=O)cc1`, the growth was 38.8%. Work on `COc1ccc(/C=C(/C(=O)N2CCNCC2)c2cc(OC)c(OC)c(OC)c2)cc1O` yielded a growth of 89.7%. For `CCN(CC)CCCC(Cc1ccccc1)Nc1c2ccc(Cl)cc2nc2ccc(OC)cc12` (stereo not given), the growth was -39.6% (active). With `Fc1ccc2[nH]cc(-c3nc(-c4c[nH]c5c(Cl)nccc45)cs3)c2c1` the growth was 21.8%. With `Fc1ccc(/C=C/[C@@H]2C[C@@H](F)CCO2)cc1` the growth was 87%. Work on `Cc1ccccc1N1CCN(C(=S)c2ccccc2)CC1` yielded a growth of 82.1%. `N#Cc1ccc(/C=C/c2cn(-c3ccccc3)nc2-c2cccc([N+](=O)[O-])c2)cc1` showed a growth of 79.3%. In the case of `Cc1[nH]c(C(=O)Nc2ccccc2OC2CCN(CCN3CCOCC3)CC2)c(Cl)c1Cl`, the growth is reported as 51.9%. `COc1ccc(C(O)c2cc3c(N)c(C(=O)Nc4cccc5ccccc45)sc3nc2C)cc1` (stereo not given) showed a growth of 25.8%. In the case of `Cc1ccc(C(=O)c2ccc(CC(=O)N/N=C/c3cccc(O)c3O)n2C)cc1`, the growth is reported as 14.2%. In the case of `CCC(C)(C)c1ccc(Nc2ccc(Nc3ccc(C(C)(C)CC)cc3)cc2)cc1`, the growth is reported as 62.5%. `O=C(Nc1ccc(Nc2ccncc2)cc1)c1ccc(Nc2ccnc3ccc([N+](=O)[O-])cc23)cc1` was tested, and the growth was 95.7%. `CCCCNC(=O)c1ccc2c(c1)nc(-c1ccccc1)n2C1CCCCC1` showed a growth of 79.1%. Work on `Cc1ccc(NC(=O)c2cc3ccccc3cc2O)c(C)c1` yielded a growth of 69.2%. `CCOC(=O)C(CCN(C)C)c1ccccc1` (stereo not given) gave a growth of 90.9%. With `CC(O)Cc1c[nH]c(=O)[nH]c1=O` (stereo not given) the growth was 100%. With `COCCn1cc(-c2nc(-c3c[nH]c4ncccc34)cs2)c2ccccc21` the growth was 41%. `CC1SC(c2ccccc2O)N(NC(=O)CCC(=O)c2nc3ncccc3[nH]2)C1=O` (stereo not given) gave a growth of 66.9%. Work on `COC12C=C/C(=C(/C(=O)OCCSc3ccnn3C)C(=O)CCCCCCCCC3(OC)C=C/C(=C(/C(=O)OCCSc4ccnn4C)C(=O)CCCCCCCC1)O3)O2` yielded a growth of 14.8%. With `COC1C(O)CC(OC2CC(OC3CC(O[C@@H]4C(=O)c5c(cc6cc(OC7CC(OC8CC(O)C(O)C(C)O8)C(O)C(C)O7)c(C)c(O)c6c5O)CC4[C@H](OC)[C@@H](O)C(C)=O)OC(C)C3O)OC(C)C2O)OC1C` (stereo not given in full) the growth was 0.176% (active). `CNC(=O)c1cc(Oc2ccc3c(c2)sc2nc(-c4ccc(NC(=O)[C@@H](NC(=O)OC)C(C)C)cc4)cn23)ccn1` was tested, and the growth was 52.5%.

Each molecule was assayed on TK-10 renal in the same assay as above. Settings: 10 µM unless noted.
For `COc1ccc(C=Nc2c(C(=O)Nc3cccc(Cl)c3C)sc3nc(C)c(C(=O)/C=C/c4ccc(OC)cc4)cc23)cc1`, the growth was 36.5%. With `CCOC(=O)CNC1=C(Cl)C(=O)N(Cc2ccc(Cl)cc2)C1=O` the growth was 102%. For `COc1ccc(/C=C(\C(=O)NCc2cccnc2)S(=O)(=O)c2ccccc2)cc1OC`, the growth was 46.4%. In the case of `COc1cc2c(c(OC)c1OC)CCC(c1cccc(C(=O)Nc3ccc(Br)cc3)c1)O2` (stereo not given), the growth is reported as 77.4%. In the case of `Nc1cc(-c2ccc(Cl)cc2)nn1-c1nnc(/C=C/c2ccco2)c(=O)[nH]1`, the growth is reported as 51.2%. `N#C/C(=C\c1ccc(-c2cccc(Cl)c2)o1)C(=O)Nc1ncc(Cc2ccc(Cl)cc2)s1` gave a growth of 69.9%. Molecule `CCOC(=O)c1c(C)nc2c(c1N)C(=O)C(=O)N2Cc1ccc(OC)cc1` has a growth of 96%. `c1csc(-c2cn3nc(-c4c[nH]c5ccccc45)sc3n2)c1` was tested, and the growth was 50.5%. `FC(F)(F)c1[nH]ncc1-c1nc2ccc3[nH]ncc3c2c2c1CCCC2` was tested, and the growth was 1.15% (active). In the case of `COc1cc(-c2nccc3[nH]c(-c4cccc5[nH]ccc45)nc23)cc(OC)c1OC`, the growth is reported as 34.7%. For `COc1ccc2[nH]cc(-c3nonc3-c3c[nH]c4ccc(Br)cc34)c2c1`, the growth was 49.9%. Molecule `CC(=O)c1c(Nc2cccc(F)c2)[nH]c2c(Cl)cc(Cl)c(Cl)c2c1=O` has a growth of 12.5%. In the case of `CCOC(=O)NC(=S)n1oc(=O)c2ccccc21`, the growth is reported as 109%. Work on `O=S(Nc1ccccc1)c1ccc(Cl)cc1` (stereo not given) yielded a growth of 103%. Work on `Nc1c(Br)cc2c(c1Br)Cc1cc([N+](=O)[O-])ccc1-2` yielded a growth of 90.6%. `CCCN(CCSSCCNc1nc(N(C)O)nc(N(C)O)n1)c1nc(N(C)O)nc(N(C)O)n1` gave a growth of 71%. `COC(=O)c1sccc1-c1cc(O)c(C(=O)Nc2ccccc2)s1` showed a growth of 121%. In the case of `N#Cc1c(-c2ccc(Cl)cc2)nc(NN=Cc2ccc[nH]2)nc1N1CCOCC1`, the growth is reported as 63.3%. With `Clc1ccc(-c2nc(C(Cl)Cl)nc3cc(-c4ccccc4)nn23)cc1` the growth was 36.8%. Molecule `C/C(=N\Nc1ccccc1)c1ccc(NC2=CC(=O)c3ccccc3C2=O)cc1` has a growth of 81.5%. With `COc1ccc(/C=C(/C(=O)N2CCNCC2)c2cc(OC)c(OC)c(OC)c2)cc1O` the growth was 92.4%. With `CCN(CC)CCCC(Cc1ccccc1)Nc1c2ccc(Cl)cc2nc2ccc(OC)cc12` (stereo not given) the growth was -2.6% (active). With `Fc1ccc2[nH]cc(-c3nc(-c4c[nH]c5c(Cl)nccc45)cs3)c2c1` the growth was 33.8%. Work on `Fc1ccc(/C=C/[C@@H]2C[C@@H](F)CCO2)cc1` yielded a growth of 94.2%. With `Cc1ccccc1N1CCN(C(=S)c2ccccc2)CC1` the growth was 108%. Molecule `N#Cc1ccc(/C=C/c2cn(-c3ccccc3)nc2-c2cccc([N+](=O)[O-])c2)cc1` has a growth of 76.9%. `Cc1[nH]c(C(=O)Nc2ccccc2OC2CCN(CCN3CCOCC3)CC2)c(Cl)c1Cl` showed a growth of 69.7%. In the case of `COc1ccc(C(O)c2cc3c(N)c(C(=O)Nc4cccc5ccccc45)sc3nc2C)cc1` (stereo not given), the growth is reported as 63.8%. For `Cc1ccc(C(=O)c2ccc(CC(=O)N/N=C/c3cccc(O)c3O)n2C)cc1`, the growth was 38.8%. `CCC(C)(C)c1ccc(Nc2ccc(Nc3ccc(C(C)(C)CC)cc3)cc2)cc1` gave a growth of 103%. Work on `O=C(Nc1ccc(Nc2ccncc2)cc1)c1ccc(Nc2ccnc3ccc([N+](=O)[O-])cc23)cc1` yielded a growth of 140%. `CCCCNC(=O)c1ccc2c(c1)nc(-c1ccccc1)n2C1CCCCC1` gave a growth of 130%. `Cc1ccc(NC(=O)c2cc3ccccc3cc2O)c(C)c1` showed a growth of 93.8%. With `CCOC(=O)C(CCN(C)C)c1ccccc1` (stereo not given) the growth was 95%. Work on `CC(O)Cc1c[nH]c(=O)[nH]c1=O` (stereo not given) yielded a growth of 123%. `COCCn1cc(-c2nc(-c3c[nH]c4ncccc34)cs2)c2ccccc21` showed a growth of 36.2%. `CC1SC(c2ccccc2O)N(NC(=O)CCC(=O)c2nc3ncccc3[nH]2)C1=O` (stereo not given) showed a growth of 103%. Work on `COC12C=C/C(=C(/C(=O)OCCSc3ccnn3C)C(=O)CCCCCCCCC3(OC)C=C/C(=C(/C(=O)OCCSc4ccnn4C)C(=O)CCCCCCCC1)O3)O2` yielded a growth of 39.9%. In the case of `COC1C(O)CC(OC2CC(OC3CC(O[C@@H]4C(=O)c5c(cc6cc(OC7CC(OC8CC(O)C(O)C(C)O8)C(O)C(C)O7)c(C)c(O)c6c5O)CC4[C@H](OC)[C@@H](O)C(C)=O)OC(C)C3O)OC(C)C2O)OC1C` (stereo not given in full), the growth is reported as -1.06% (active). For `CNC(=O)c1cc(Oc2ccc3c(c2)sc2nc(-c4ccc(NC(=O)[C@@H](NC(=O)OC)C(C)C)cc4)cn23)ccn1`, the growth was 85.4%.

— PubChem BioAssay (NCI)
